Source: PubChem BioAssay (Tox21)
Results filed as inconclusive are left out. Entries that show only a call come without a potency. Calls of active or inactive are those of the source. Calls come from the whole dose curve; as a rule, active = well fitted activation curve with a large enough effect in the signal ratio in the repeat runs (not every such curve was filed as active); inconclusive = weak or mixed curves; inactive = flat fitted curve, though single readings scatter; the % refers to the signal ratio.

Test: qHTS assay to identify small molecule agonists of the TGF-beta/Smad signaling pathway (AID 1346859)
Details: SBE-bla HEK293T, TGF-beta/Smad beta-lactamase reporter, 5 h; series mostly up to 76.8 µM
From the text: U.S. Tox21 Program National Center for Advancing Translational Sciences [NCATS] NIH Chemical Genomics Center [NCGC] U.S. Environmental Protection Agency [EPA] National Institutes of Environmental Health Sciences [NIEHS] National Toxicology Program [NTP] U.S. Food and Drug Administration [FDA] Tox21 Assay Overview: Transforming growth factor beta (TGF-beta) superfamily consists of a large number of structurally related dimeric proteins that act as hormones or local mediators in regulating a wide range of biological functions. This superfamily includes TGF-betas themselves, the bone morphogenetic proteins (BMPs) and the activins. These ligands induce oligomerization of serine/threonine receptor kinases and phosphorylate the cytoplasmic signaling molecules of Smad protein family. CellSensor SBE-bla HEK 293T cell line (Life Technologies, Carlsbad, CA), responsive to TGF-beta was used to screen Tox21 10K compound library for identification of agonists/antagonists of the Smad signaling pathway. This cell line contains a beta-lactamase reporter gene under control of the Smad binding element (SBE) stably integrated into HEK 293T cells.
Tox21 Assay Protocol Summary: SBE-bla HEK 293T cells were dispensed at 4,000/well in 6 uL of assay medium into black wall/clear-bottom 1536-well plates using a Multidrop Combi (ThermoFisher Scientific, Waltham, MA) dispenser. After the assay plates were incubated at 37 C and 5% CO2 for an overnight, 23 nL of compounds dissolved in DMSO, positive controls or DMSO only was transferred to the assay plate by a Pintool station (Kalypsys, San Diego, CA). The assay plates were incubated at 37 C and 5% CO2 for 5 hr. One uL of LiveBLAzer B/G FRET substrate (Life Technologies) was added using a Flying Reagent Dispenser (Aurora Discovery, San Diego, CA) and the plates were incubated at room temperature for 2 hr. Fluorescence intensity (405 nm excitation, 460 nm and 530 nm emissions) was measured using an Envision plate reader (PerkinElmer, Shelton, CT).
With CN(Cc1ccc(C(C)(C)C)cc1)Cc1cccc2ccccc12 the Potency was “inactive”.
In the case of C=CCOC(=O)CCC1CCCCC1, the Potency is reported as “inactive”.
With CCCCCCCC/C=C\CCCCCCCC(=O)OCC the Potency was “inactive”.
With Cc1c(N)cccc1[N+](=O)[O-] the Potency was “inactive”.
In the case of COc1ccc(C)cc1[N+](=O)[O-], the Potency is reported as “inactive”.
With CC(=O)c1ccc2c(c1)N(CCCN(C)C)c1ccccc1S2 the Potency was “inactive”.
In the case of CCN(CC)CCNC(=O)c1cc(Br)c(N)cc1OC, the Potency is reported as “inactive”.
For O=C1CCC(=O)O1, the Potency was “inactive”.
For CC(C)C[C@H]1C(=O)N2CCC[C@H]2[C@]2(O)O[C@](NC(=O)[C@@H]3C=C4c5cccc6[nH]c(Br)c(c56)C[C@H]4N(C)C3)(C(C)C)C(=O)N12, the Potency was “inactive”.
For CN1CCC(N(Cc2cccs2)c2ccccc2)CC1, the Potency was “inactive”.
In the case of CCCCCCCCCCCCCCCCCCOS(=O)(=O)O, the Potency is reported as “inactive”.
With CC(=O)c1ccc2c(c1)N(CCCN1CCC(CCO)CC1)c1ccccc1S2 the Potency was “inactive”.
For CCC(C)(C)CC, the Potency was “inactive”.
With CCC(CC)Nc1ccc(C)c(C)c1 the Potency was “inactive”.
With CN(C)c1ccc(C(c2ccccc2)c2ccc(N(C)C)cc2)cc1 the Potency was “inactive”.
With C#C[C@]1(O)CC[C@H]2[C@@H]3CCc4cc(OC5CCCC5)ccc4[C@H]3CC[C@@]21C the Potency was “inactive”.
In the case of C=C(C)C(=O)OCCOCC, the Potency is reported as “inactive”.
For CCCCC(CC)CN1C(=O)C2C3C=CC(C3)C2C1=O (stereo not given), the Potency was “inactive”.
With CCCCC(CC)COC(=O)CCCCCCCCC(=O)OCC(CC)CCCC (stereo not given) the Potency was “inactive”.
With CCO[C@H](Cc1ccc(OCCc2ccc(OS(C)(=O)=O)cc2)cc1)C(=O)O the Potency was “inactive”.
In the case of CC(=O)[O][Al][O]C(C)=O, the Potency is reported as “inactive”.
For O=C(Nc1ccc(S(=O)(=O)N2CCOCC2)cc1)c1cc(Cl)ccc1NS(=O)(=O)c1ccc(Cl)s1, the Potency was “inactive”.
With C#CCN(C)CCCOc1ccc(Cl)cc1Cl the Potency was “inactive”.
In the case of CCOC(=O)C1=C[C@]2(CC)CCCN3CCc4c(n1c1ccccc41)[C@@H]32, the Potency is reported as “inactive”.
With CC(C)CC(=O)C1C(=O)c2ccccc2C1=O the Potency was “inactive”.
In the case of CCn1cc(C(=O)O)c(=O)c2cnc(N3CCNCC3)nc21, the Potency is reported as “inactive”.
In the case of CCOCC(O)COc1ccc(NC(=O)CC[S+](C)C)cc1 (stereo not given), the Potency is reported as “inactive”.
In the case of Cc1ccc(N=Nc2c(O)c(C(=O)O)cc3ccccc23)c(S(=O)(=O)O)c1, the Potency is reported as “inactive”.
In the case of CN1CCC(=C2c3ccccc3Sc3ccccc32)CC1, the Potency is reported as “inactive”.
In the case of NCCCN1CCOCC1, the Potency is reported as “inactive”.
In the case of CC(COCCO)OCCO (stereo not given), the Potency is reported as “inactive”.
For C=C(C)C(=O)OCC, the Potency was “inactive”.
With OCCN1CCN(CCCN2c3ccccc3C=Cc3ccccc32)CC1 the Potency was “inactive”.
For c1ccc(C(O[C@H]2CCCN(CCc3ccc4c(c3)OCO4)C2)c2ccccc2)cc1, the Potency was “inactive”.
For CC(C)=CCC/C(C)=C/CC/C(C)=C/CO, the Potency was “inactive”.
For N=c1ccn2c(n1)O[C@H]1[C@H](O)[C@@H](CO)O[C@H]12, the Potency was “inactive”.
For C=CC(=O)OCCOCCOC(=O)C=C, the Potency was “inactive”.
With C=CC1CC2C=CC1C2 (stereo not given) the Potency was “inactive”.
For CCCCC1=NC2(CCCC2)C(=O)N1Cc1ccc(-c2ccccc2-c2nn[nH]n2)cc1, the Potency was “inactive”.
In the case of COC(C)(C)CCO, the Potency is reported as “inactive”.
